Compounds with a hit are over-represented: about 4.6% of the library has one in this group of screens.
TRHR agonist = TRH receptor (human) agonism. hit rate 0.18% among 360,000. activation, % at 2 µM. TRHR cells, calcium flux fluo-8, FDSS agonist mode; also: 0% is about no effect
Target sequence (P34981 whole entry, looked up): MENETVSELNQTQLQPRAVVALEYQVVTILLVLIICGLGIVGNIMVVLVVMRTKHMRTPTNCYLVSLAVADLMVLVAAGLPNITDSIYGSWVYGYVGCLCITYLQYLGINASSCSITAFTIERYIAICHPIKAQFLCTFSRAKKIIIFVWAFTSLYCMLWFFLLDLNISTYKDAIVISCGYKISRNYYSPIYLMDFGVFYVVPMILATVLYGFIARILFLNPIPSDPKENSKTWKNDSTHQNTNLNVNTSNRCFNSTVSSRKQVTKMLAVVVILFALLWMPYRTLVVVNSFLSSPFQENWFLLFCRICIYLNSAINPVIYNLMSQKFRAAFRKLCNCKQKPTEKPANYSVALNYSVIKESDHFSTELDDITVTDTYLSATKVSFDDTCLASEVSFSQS
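TRHR-expressing cells loaded with fluo-8 calcium dye; 23 nL library compound pin-transferred, kinetic FDSS fluorescence (Ex 480/Em 530) recorded about 180 s for agonist-induced calcium release, before a 10 nM TRH EC20 addition for potentiator mode.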
TRHR enhancer = TRH receptor (human) allosteric enhancement | AID 493056 | enhancement, % at 2 µM | TRHR cells, fluo-8 calcium fluorescence, EC20 TRH enhancement | P34981 | hit rate 0.66% among 360,000; in the data active = enhancement above about 30%; also: 0% is about no effect
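TRHR-expressing cells loaded with fluo-8 calcium dye were read kinetically (ex 480/em 530) during compound addition, then stimulated with an EC20 of TRH (10 nM final). Enhancement of the Gq-mediated intracellular calcium response was scored.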
D1 PAM = enhances dopamine response at the human D1 receptor; potentiation, % at 10 µM; hit rate 0.036% among 360,000; HEK293 TREx D1 cells, calcium flux, dopamine EC20 potentiation; in the data active = potentiation above about 30%; also: 0% is about no effect
D1 antag = human D1 dopamine receptor antagonism; activity change, negative = inhibition, % at 10 µM; HEK293 TREx D1 cells, calcium flux, dopamine EC80; stronger effect = lower value; AID 504652; P21728; hit rate 3.2% among 360,000; in the data active = activity change below about -30%; also: % is scaled to controls: 0 for no effect and ±100 for the full control effect
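Antagonism measured as reduced calcium response to an EC80 dopamine addition following 180 s compound pre-read; cells were inducible HEK293 Trex D1 plated overnight at 30 C, read kinetically at 1 cycle/sec.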
D1 ag = human D1 receptor agonism; HEK293 T-REx D1 cells, calcium flux, agonist mode; hit rate 1% among 360,000; P21728; activation, % at 2 µM; AID 504660; also: 0% is about no effect
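Agonism was scored from calcium flux recorded over 180 s (1 read/s) after pintool compound addition, following a 10-cycle baseline. Cells were inducible force-coupled HEK293 TREx D1, plated overnight at 30 C and loaded with no-wash calcium dye.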
The depositor's hits bear a star; / = not tested or not shown; ! = a repeat was not active. Rule as the data show it, unless noted: active = activation above about 30%; inactive = the rest.

SMILES	TRHR agonist	TRHR enhancer	D1 PAM	D1 antag	D1 ag
NC1=NC[C@H](Cc2ccccc2)N1CCCCC1CCCCC1	0.0	2.8	5.0	29.2	11.4
Cn1cc(CN2CCC(CO)(CCCc3ccccc3)CC2)c(-c2ccccc2)n1	-1.2	-8.2	-4.9	-1.5	47.0*
COc1ccc(S(N)(=O)=O)cc1C(=O)NCCCN1CCN(c2ccc(C)cc2)CC1	-0.3	-3.0	-20.1	-41.6*	3.1
COCCNC(=O)CN(CCc1ccccc1)S(=O)(=O)c1ccc(Br)cc1	-0.5	-7.3	-11.9	13.5	1.3
CC1=C(C(N)=O)C(c2ccc(Br)cc2)n2nc(CCCO)nc2N1 (stereo not given)	0.9	-1.1	-10.9	0.2	4.2
CCc1c(C)sc(NC(=O)c2cc(C3CC3)on2)c1C#N	0.5	5.3	-3.1	-37.3*	0.5
Cc1ccc(-c2cn3c(n2)sc2cc(C(=O)NC4CCCc5ccccc54)ccc23)cc1 (stereo not given)	-0.6	5.2	0.5	16.0	9.0
CC(=O)c1ccc(N2CCN(C(=O)CCC(=O)Nc3ccc4nc(N5CCN(C)CC5)cc(C)c4c3)CC2)cc1	0.4	2.1	-8.6	-36.5*	-2.7
Cc1noc(C)c1CSc1ccc(Br)cc1	-0.3	3.7	-5.6	-32.9*	15.4
Cn1c(=O)c2c(ncn2Cc2ccccc2)n(C)c1=O	1.3	-4.5	5.0	4.5	3.3
CCc1ccc2oc(=O)cc(CN3CCN(CCO)CC3)c2c1	0.6	4.6	-1.4	-50.3*	5.0
CSc1ccc(S(=O)(=O)NCC(=O)OCC(=O)N2CCC(C)CC2)cc1[N+](=O)[O-]	-0.2	-0.1	-2.5	-31.4*	1.3
CC(C)N=c1c([N+](=O)[O-])nn(C)n1O	0.5	3.9	-4.3	-58.1*	2.2
Cc1cc(/C=C2/C(=N)N3C(=NC2=O)SN=C3S(C)(=O)=O)c(C)n1-c1ccccc1F	-2.2	-0.6	-9.2	-20.9	4.1
O=C(Oc1ccc2c(c1)O/C(=C\c1ccncc1)C2=O)c1ccccc1	-0.2	3.2	-1.1	3.4	56.2*
CC(=O)Nc1ccc(Nc2nnc(-c3ccc(C)c(S(=O)(=O)NCCO)c3)c3ccccc23)cc1	0.1	3.4	-4.2	2.2	1.5
CCOC(=O)c1c(NC(=O)CSc2nnc(-c3ccccc3)o2)sc(C(C)=O)c1C	-0.3	-1.9	-1.8	-2.5	1.1
COc1ccc(N2CCN(c3nc4ccc(C)cc4n4nnnc34)CC2)cc1	0.1	3.3	1.2	-3.0	0.2
O=C(NCc1ccc(F)cc1)c1ccc(N2CCOCC2)c([N+](=O)[O-])c1	-0.2	3.2	-5.2	1.4	-0.6
CCOC(=O)C1(Cc2cccc(Cl)c2)CCCN(C(=O)c2cnn(CC)c2)C1 (stereo not given)	0.0	-1.6	-4.0	-38.5*	1.4
Cc1cc(C)c2c(=O)cc(C(=O)Nc3ccc(S(=O)(=O)Nc4onc(C)c4C)cc3)oc2c1	0.0	4.9	-0.3	2.1	2.2
COc1ccc(CN2CCN(Cc3c[nH]c4ccccc34)CC2CCO)c(F)c1 (stereo not given)	1.3	1.0	-10.7	-36.2*	14.8
Cc1ccc(S(=O)(=O)c2cn(CC(=O)Nc3ccccc3C)c3cc4c(cc3c2=O)OCO4)cc1	0.3	-2.6	1.8	4.6	6.0
CCOc1ccc(-n2ccnc2SCC(=O)Nc2ccc(OC)cc2OC)cc1	-0.6	-3.0	0.3	-16.8	-0.2
Cc1nc(-c2ccccc2)sc1CCNC(=O)C(=O)Nc1ccc2c(c1)OCO2	-0.2	-3.1	-5.2	6.0	1.3
SMILES	TRHR agonist	TRHR enhancer	D1 PAM	D1 antag	D1 ag
O=C(Nc1cc(Cl)cc(Cl)c1)c1ccc(F)c(S(=O)(=O)NC2CCCC2)c1	0.4	5.2	3.5	-4.2	4.7
CCc1ccc(NC(=S)NC2CCN(Cc3ccccc3)CC2)cc1	5.2	-0.8	-12.9	-81.4*	34.1*
Cc1nnc(N2CCN(c3ccccc3)CC2)c2c1nnn2Cc1ccc(F)cc1	0.9	2.5	-1.8	8.0	-0.1
O=C(Nc1ccc(Cl)cc1)Nc1ccon1	0.2	0.8	-7.0	-23.8	16.7
Cc1ccc(NC(=S)NC2CCSc3ccccc32)cc1 (stereo not given)	-0.8	12.8	-6.2	-38.4*	22.8
COc1cc(OC)cc(C(=O)NC(C)c2ccc(Br)cc2)c1 (stereo not given)	-0.4	-9.3	-0.6	4.3	41.3*
CCc1ccc(N(C(=O)c2snc(C(N)=O)c2N)C(C(=O)NCC2CCCO2)c2cccs2)cc1 (stereo not given)	-0.4	-4.6	-1.4	24.5	-1.3
Cc1ccc(C(=O)OCn2ncc(Cl)c(Cl)c2=O)cc1	-1.3	7.0	-7.7	-47.6*	12.9
Cc1ccc(C(CNS(=O)(=O)c2ccc(C)cc2)N2CCN(C)CC2)cc1 (stereo not given)	0.1	4.9	-0.9	-8.1	8.9
CCC(=O)Nc1ccc(S(=O)(=O)Nc2ccccn2)cc1	1.5	0.4	6.1	-0.8	4.6
O=C(CCC(=O)N1CCOc2ccc(Cl)cc21)NCCCN1CCN(c2ccccc2F)CC1	0.1	-1.3	-22.3	-42.0*	8.7
COc1cccc(N2CCN(C(=O)c3ccc(CS(=O)c4cccc(Cl)c4)o3)CC2)c1 (stereo not given)	-0.3	-12.3	-3.0	-16.5	-0.9
CC(=O)c1ccc(NC(=O)Nc2ccc3snnc3c2)cc1	2.7	5.1	-3.6	-73.9*	46.1*
COc1cccc(CN(C)C(=O)C23CC4CC(CC(C4)C2)C3)c1	0.4	22.7	3.1	-34.3*	2.4
CCOC(=O)C1=C(C)n2c(s/c(=C/c3cccc([N+](=O)[O-])c3)c2=O)=NC1c1ccc(O)c(OC)c1 (stereo not given)	3.4	3.1	1.8	-90.4*	9.5
COCCOc1ccc(C(F)(F)F)cc1NC(=O)COC(=O)c1c(C)noc1C	-1.1	33.8*	-3.6	24.8	2.6
Cc1ccc(C(C)NC(=O)/C(C#N)=C\c2c(C)[nH]c3ccccc23)cc1 (stereo not given)	0.1	6.8	10.5	-1.2	48.1*
CC(C)(C)OC(=O)N1CCC(c2c(C(=O)NCc3ccc4c(c3)OCO4)cnn2-c2ccc(F)cc2F)CC1	2.0	7.5	-1.7	-15.5	3.5
Cc1ccc(C)c(N2CCN(C(=S)Nc3ccc4nc(N5CCOCC5)cc(C)c4c3)CC2)c1	-0.8	1.7	1.2	4.0	11.0
Cc1ccc(Cl)cc1N(C)C(=O)c1noc2c1CCCCC2	-0.6	8.3	1.6	-9.5	0.3
Cc1ccc(CN(C(=O)COc2ccc(Cl)cc2Cl)C2CCS(=O)(=O)C2)o1 (stereo not given)	1.0	2.3	0.6	-1.8	1.9
CCN(Cc1cccc(OC)c1)CC1CCCN(CCc2cccc(OC)c2)C1 (stereo not given)	0.6	2.8	-7.8	-38.9*	7.8
CCN1C(=O)/C(=C/C=C2\N(CC)c3cc(S(=O)(=O)N(C)C)ccc3N2c2ccccc2)SC1=S	26.7	-1.3	-2.6	13.7	82.9*
COC(=O)c1ccccc1NC(=O)CCC(=O)N1CCOc2ccccc21	-0.9	-8.2	-2.2	-11.6	-1.7
O=[N+]([O-])c1ccc(Nc2nc(NCCO)nc(N3CCCC3)n2)cc1	0.3	0.1	3.4	-18.3	0.5

Screening results deposited in PubChem by National Center for Advancing Translational Sciences (NCATS).
